FBPA Giardia inh – inhibitors of Giardia lamblia fructose-1,6-bisphosphate aldolase. Potency, µM (series often up to 59.6 µM), without a hit: top-dose activity, negative = inhibition, hits mostly inhibitors. 290,000 tested, 0.71% active. purified Giardia FBPA. AID 2451; also: potency is read from the fitted curve at half-maximal effect; % is scaled to controls: 0 for no effect and ±100 for the full control effect; nearly all actives have a fitted effect of over 55% in size
Target sequence (A8B2U2 whole entry, looked up): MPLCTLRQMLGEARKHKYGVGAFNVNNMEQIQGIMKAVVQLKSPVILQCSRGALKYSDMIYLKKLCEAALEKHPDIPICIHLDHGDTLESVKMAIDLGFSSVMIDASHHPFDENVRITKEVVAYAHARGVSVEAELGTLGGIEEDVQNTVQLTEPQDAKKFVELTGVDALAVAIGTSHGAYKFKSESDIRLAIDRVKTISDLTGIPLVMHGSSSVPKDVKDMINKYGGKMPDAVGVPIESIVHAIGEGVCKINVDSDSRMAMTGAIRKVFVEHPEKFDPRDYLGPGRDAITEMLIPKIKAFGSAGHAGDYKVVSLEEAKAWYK
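Giardia FBPA (40 nM reagent) was preincubated 10 min at RT with compound (up to 57.5 uM final), then substrate plus GAPDH/TPI/NAD/arsenate coupling system with diaphorase/resazurin was added; resorufin fluorescence (525/598 nm) was read after 20 min.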
LmPK inhibitor – LmPK (Leishmania mexicana) enzyme inhibition; Potency, µM (highest dose often 57.5 µM), without a hit: at the top dose activity change, negative = inhibition, actives largely listed as inhibitors; purified LmPK, Kinase-Glo ATP luminescence, 1 h; 290,000 tested, 0.37% active; AID 1721; also: potency is read from the fitted curve at half-maximal effect; % is scaled to controls: 0 for no effect and ±100 for the full control effect
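Pyruvate kinase activity monitored as ATP production (luciferase luminescence). Conditions: 0.1 nM enzyme, 0.5 mM PEP, 0.1 mM ADP, 1 h, RT; normalized against uninhibited and no-enzyme wells.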
Tb PYK inh – T. brucei pyruvate kinase inhibition. Potency, µM (top dose mostly 76.8 µM), inactives show top-dose activity, negative = inhibition, usual class: inhibitors. TbPYK enzyme, Kinase-Glo Plus ATP luminescence, 45 min. Q57TT1. 410,000 tested, 0.12% active; also: potency is read from the fitted curve at half-maximal effect; % is scaled to controls: 0 for no effect and ±100 for the full control effect; nearly all actives have a fitted effect of over 50% in size
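Luminescent Kinase-Glo Plus end-point after 45 min room-temperature reaction of T. brucei pyruvate kinase started with 130 uM ADP (final). Buffer TEA 50 mM pH 7.2 with KCl, MgCl2, BSA, Tween-20; titration-based qHTS with fitted concentration-effect curves.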
RE007 growth inh – less growth of the S. pombe RE007 Vpr strain; S. pombe RE007 Vpr strain, BacTiter-Glo ATP luminescence, 24 h; Potency, µM (top dose mostly 92.2 µM), for inactives: top-dose activity change, negative = less growth, most hits filed as inhibitors; 360,000 tested, 0.21% active; active = well fitted falling curve with a large enough effect; inconclusive = small, poorly fitted or top-dose-only effect; inactive = no such curve, though single readings can be large or run the other way; also: potency is read from the fitted curve at half-maximal effect; % is scaled to controls: 0 for no effect and ±100 for the full control effect; nearly all actives have a fitted effect of over 50% in size
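Fission yeast RE007 carrying one integrated HIV-1 vpr copy, seeded at OD 0.01 in PMG+AL medium with 23 nL pinned compound. Grown 24 h at 30 degrees; viability read by BacTiter-Glo luminescence after 5 min.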
Shiga toxin inh – blocks Shiga toxin action in Vero cells. Vero cells, Shiga toxin protein synthesis inhibition reporter. inhibition, % at 38.7 µM. 290,000 tested, 9.2% active. AID 2315; in the data active = inhibition mostly above about 28%, no sharp cut-off; inactive = mostly below about 43%; also: 0% is about no effect
CHX counter – affects cycloheximide protein synthesis inhibition readout, counter-screen. cell reporter, cycloheximide protein synthesis inhibition counterscreen. max response, %. AID 2314. 300,000 tested, 12% active; in the data active = max response mostly above about 13%, no sharp cut-off; inactive = mostly below about 14%; also: read at 38.3 µM for the half of the compounds with a filed dose; 0% is about no effect
* hit, by the source's call; ? = inconclusive; . = not tested or not shown. The entries come from a sample that favours hits as a whole. Unless noted, calls follow the shape of the dose curve; as a rule, active = well fitted curve in the direction sought with a large enough effect; inconclusive = small, poorly fitted or top-dose-only effect, or another doubt; inactive = no such curve, though single readings can be large; an effect the other way counts as inactive or inconclusive.

SMILES	FBPA Giardia inh	LmPK inhibitor	Tb PYK inh	RE007 growth inh	Shiga toxin inh	CHX counter
COc1ccc(OCCSc2nnc(-c3ccccc3)n2N)cc1	-3.4%	2.1%	1.5%	17.2%	10.5	8.7
Cc1ccc(C2CCN(C(=O)Nc3ccc(C)c(C)c3)C2)cc1 (configuration not stated)	.	.	-0.9%	.	.	.
O=C1CCC(C(=O)N2CCCO2)CN1Cc1cccc(C(F)(F)F)c1 (configuration not stated)	5.3%	0.0%	1.0%	3.8%	44.1*	29.0*
CCNc1ncc2nc(-c3ccc(Cl)cc3)c(=O)n(-c3ccc(OC)cc3)c2n1	-4.6%	.	.	.	.	.
O=C(N/N=C/c1sc(N2CCOCC2)nc1-c1ccccc1)c1ccc(O)cc1	-2.8%	-4.4%	-6.2%	-6.5%	12.4	14.3
O=C(c1ccc(NC(=O)C2(c3ccccc3)CCCC2)cc1)N1CCOCC1	-0.4%	5.1%	-1.6%	0.7%	-6.2	-0.8
Cc1nn(C)c2c1c(C(F)(F)F)cc(=O)n2C(C)C(=O)NCCC(C)C (configuration not stated)	.	.	0.9%	.	.	.
Cc1ccc(/C(O)=C2/C(=O)C(=O)OC2c2ccc(Cl)cc2)cc1 (configuration not stated)	14.7%	4.5%	7.0%	-1.5%	20.4	23.7*
Nc1[nH]n(-c2ccccc2)c(=O)c1N=Nc1ccccc1[N+](=O)[O-]	3.9%	1.8%	1.2%	2.5%	25.2	12.6*
CCOC(=O)N1CCC(NC(=O)Cn2ncc3c4ccccc4n(C)c3c2=O)CC1	1.0%	-0.1%	-13.0%	-3.4%	34.5*	22.0*
Cc1ccc(NC(=O)c2cccc(C(=O)OC(C)C)n2)c(Br)c1	-5.1%	9.4%	3.5%	-8.9%	74.6*	22.9*
COc1ccc(/C=C/C(=O)c2ccc(OC)cc2OC)cc1	-11.2%	5.0%	-8.6%	-14.0%	47.7*	37.2*
CCOc1ccccc1CNC(=O)c1ccc(NC(=O)N2CC(C)Sc3ccccc32)cc1 (configuration not stated)	.	.	1.1%	.	.	.
NS(=O)(=O)c1ccc(CCNC(=O)C2COc3ccccc3C2)cc1 (configuration not stated)	.	.	-1.7%	.	.	.
Cc1ccc(-c2[nH]ncc2/C=N/n2c(COc3ccccc3)nc3ccccc3c2=O)cc1	7.6%	-1.6%	-6.3%	-1.3%	41.8	29.2*
COC(=O)c1cc2oc3ccccc3c2n1Cc1nc(-c2ccccc2Cl)oc1C	.	.	3.5%	.	.	.
NC(=O)[C@H]1O[C@@H](O)[C@H](O)[C@@H](O)[C@@H]1O	.	.	-5.5%	.	.	.
CCOC(=O)C(Cc1c[nH]c2ccccc12)NC(=O)c1ccccc1Br (configuration not stated)	1.9%	-4.4%	2.8%	-19.6%	53.2*	37.5*
COc1ccc(C)cc1NC(=O)C(Sc1nnc(Nc2ccccc2F)s1)c1ccccc1 (configuration not stated)	-0.1%	2.6%	2.4%	-8.3%	-5.8	11.0*
CCCn1ccc2c(OCC(=O)Nc3ccccc3C(=O)OCC)cccc2c1=O	.	.	1.0%	.	.	.
CC(C)(C)OC(=O)N[C@@H](Cc1ccccc1)[C@H](O)c1ccco1	-5.5%	8.0%	-6.2%	0.7%	40.0	20.2*
O=C(c1ccc(F)cc1)n1nc(-c2ccccc2)nc1NCc1ccco1	.	.	-2.8%	.	.	.
c1ccc(Cc2nnc(-c3ccccc3)o2)cc1	9.9%	-2.8%	-3.8%	-5.0%	-37.2	-5.8
CCOC(=O)c1cc(-c2ccccc2)n(CC2CC(c3ccc(OC)cc3)=NO2)n1 (configuration not stated)	3.1%	1.3%	-5.2%	2.5%	-3.2	1.5
CC(=O)c1c(C)[nH]c(C(=O)NC2CCCCC2)c1C	-2.5%	-2.8%	-1.0%	3.5%	16.0	16.0*
SMILES	FBPA Giardia inh	LmPK inhibitor	Tb PYK inh	RE007 growth inh	Shiga toxin inh	CHX counter
O=C(OCn1ncc(Br)c(Br)c1=O)c1ccc(F)cc1	3.8%	1.1%	-0.7%	?	13.4	23.9*
COc1ccc(C(=O)Nc2ccc(/C(C)=N/NC(=O)c3ccccc3O)cc2)cc1OC	-0.6%	0.1%	0.3%	1.9%	44.5*	36.9*
Cc1cc(OC(=O)N(C)C)nn1C(=O)N(C)C	3.4%	.	.	.	-4.7	-6.5
O=C(O)c1cccc(Cn2c(Cl)c(/C=N/NC(=O)c3cccc(O)c3)sc2=O)c1	13.9%	1.9%	-12.4%	-4.7%	74.8*	24.5*
O=S1(=O)C2CC3OC2(CC3c2ccc(F)cc2)CN1Cc1ccc(Cl)cc1 (configuration not stated)	0.1%	.	.	.	-10.9	1.5
Cc1cc2nc(-c3ccc(SCC(=O)Nc4ccc5c(c4)OCCO5)nc3)[nH]c2cc1C	-11.7%	-0.1%	0.5%	-28.6%	156.8*	48.3*
COc1ccc(NC(=O)c2oc3ccccc3c2NC(=O)C2CCCO2)cc1OC (configuration not stated)	-5.7%	-6.0%	0.5%	2.5%	28.8	36.6*
O=C(Cc1cccs1)Nc1cccc(-c2nc3cc4ccccc4cc3[nH]2)c1	-14.5%	-26.3%	-5.6%	-10.1%	119.8*	68.3*
O=C(Nc1ccc(Oc2ccccc2)nc1)C1CCCCN1Cc1cccc(O)c1 (configuration not stated)	.	-1.6%	-7.7%	-3.5%	3.6	-3.3
C/C(=N\Nc1ccc(C(=O)O)cc1)c1ccc2c(c1)Nc1ccccc1S2	-4.6%	-2.5%	-17.7%	-8.6%	48.0*	68.5*
CCC(=O)C1=C(c2ccc(F)cc2)N(C(=O)CC)n2c(nnc2C2CCCCC2)S1	.	.	1.2%	.	.	.
COc1ccccc1CNC(=O)c1cc2sccc2n1Cc1ccc(F)cc1	.	.	6.9%	.	.	.
Cc1ccc(C(=O)Nc2cccc(C(=O)N/N=C/c3ccc(O)cc3)c2)cc1	5.3%	0.3%	1.1%	-6.7%	34.1	28.1*
COc1ccc(N2CCN(S(=O)(=O)c3ccc4oc(=O)c5ncn(C)c5c4c3)CC2)cc1	.	.	2.3%	.	.	.
Cc1nnc(NCc2ccc(F)cc2)c2c1nnn2Cc1ccccc1Cl	.	.	-2.0%	.	.	.
c1ccc(CCCc2nc(-c3ccccn3)no2)cc1	3.9%	-2.8%	0.0%	14.5%	62.2*	45.8*
Oc1ccccc1OCCOc1ccccc1OCCOc1ccccc1O	-11.9%	7.5%	-2.6%	3.8%	41.4	9.8*
Cc1ccc2nc(-c3ccc(NC(=O)CN4C(=O)NC(C)(c5ccc(OC(F)F)cc5)C4=O)cc3)sc2c1 (configuration not stated)	10.3%	8.1%	10.6%	-3.7%	98.9*	30.2*
Fc1ccc(CN2CCCN(Cc3nc(-c4ccc5c(c4)OCO5)no3)CC2)cc1	-2.9%	5.4%	-4.1%	0.0%	12.1	14.7*
N/C(=N\OC(=O)c1ccc(=O)n(Cc2ccc(Cl)cc2)c1)c1ccccn1	2.3%	8.4%	-4.5%	21.1%	6.5	28.3
CC(=O)N1c2ccccc2C2(O)N=C(C)SC12 (configuration not stated)	?	16.6%	12.6µM*	-5.9%	35.4	12.4*
Clc1ccc(-c2nc3ccccn3c2CN2CCCCC2)cc1	-1.8%	-2.6%	-6.5%	6.3%	40.3	18.6*
CCCc1noc(-c2ccc(NCc3ccc(C)cc3)c([N+](=O)[O-])c2)n1	.	.	-6.1%	.	.	.
CN1CCN(C(=O)c2cc(-c3ccco3)on2)CC1	1.5%	-3.4%	-17.0%	-3.4%	36.3	15.1*
CCC/C=C(\CCC)C(NC(=O)c1ccccc1)c1ccc(C(=O)OC)cc1 (configuration not stated)	-0.6%	.	.	.	.	.
COc1ccc(-n2nnnc2SCc2nc3ccccc3s2)cc1	-1.2%	4.9%	?	?	99.0*	67.6*

Bioassay records (PubChem BioAssay)
